# From PMC5540273 (PLoS ONE, 2017)
# Several values for one entry are separate records, joined by “and”; a condition that tells them apart may be missing. Equal values may be shown once. Read-outs that look alike come from different tables or passages of the source.
# Key:
# [1] = tested on: MYO3B; details: concentration: 1 μM, replicates: in singlicate, n = 1
# [2] = tested on: T1, NDR1; details: concentration: 1 μM, replicates: in singlicate, n = 1
# T1 construct: gene STK38
# [3] = tested on: NDR2; details: concentration: 1 μM, replicates: in singlicate, n = 1
# [4] = tested on: NEK10; details: concentration: 1 μM, replicates: in singlicate, n = 1
# [5] = tested on: NEK11; details: concentration: 1 μM, replicates: in singlicate; n = 1
# [6] = tested on: NEK1; details: concentration: 1 μM, replicates: in singlicate, n = 1
# [7] = tested on: NEK2; details: concentration: 1 μM, replicates: in singlicate, n = 1
# [8] = tested on: NEK3; details: concentration: 1 μM, replicates: in singlicate, n = 1
# [9] = tested on: NEK4; details: concentration: 1 μM, replicates: in singlicate, n = 1
# [10] = tested on: NEK5; details: concentration: 1 μM, replicates: in singlicate, n = 1
# [11] = tested on: NEK6; details: concentration: 1 μM, replicates: in singlicate, n = 1
# [12] = tested on: NEK7; details: concentration: 1 μM, replicates: in singlicate; n = 1
# [13] = tested on: NEK9; details: concentration: 1 μM, replicates: in singlicate, n = 1
# [14] = tested on: T2, NIK; details: concentration: 1 μM, replicates: in singlicate, n = 1
# T2 construct: gene MAP3K14
# [15] = tested on: T3, NIM1; details: concentration: 1 μM, replicates: in singlicate, n = 1
# T3 construct: gene MGC42105
# [16] = tested on: NLK; details: concentration: 1 μM, replicates: in singlicate, n = 1
# [17] = tested on: T4, OSR1; details: concentration: 1 μM, replicates: in singlicate, n = 1
# T4 construct: gene OXSR1
# [18] = tested on: PAK1; details: concentration: 1 μM, replicates: in singlicate, n = 1
# [19] = tested on: PAK2; details: concentration: 1 μM, replicates: in singlicate, n = 1
# [20] = tested on: PAK3; details: concentration: 1 μM, replicates: in singlicate, n = 1
# 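Note: KINOMEscan kinase panel screen.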
compound,measurement,setting,value
Cc1cccc(-c2nc(-c3ccc(S(C)(=O)=O)cc3)sc2-c2ccncc2)c1,%Inh,[1],0%
same,%Inh,[2],0%
same,%Inh,[3],14%
same,%Inh,[4],0%
same,%Inh,[5],0%
same,%Inh,[6],8%
same,%Inh,[7],0%
same,%Inh,[8],61%
same,%Inh,[9],0%
same,%Inh,[10],3%
same,%Inh,[11],14%
same,%Inh,[12],0%
same,%Inh,[13],16%
same,%Inh,[14],0%
same,%Inh,[15],0%
same,%Inh,[16],64%
same,%Inh,[17],0%
same,%Inh,[18],14%
same,%Inh,[19],0%
same,%Inh,[20],9%
O=C(c1ccc(-c2cc(-c3c[nH]nc3-c3ccccn3)ccn2)cc1)N1CCOCC1 [GW812171],%Inh,[1],0%
same,%Inh,[2],44%
same,%Inh,[3],0%
same,%Inh,[4],18%
same,%Inh,[5],0%
same,%Inh,[6],0%
same,%Inh,[7],0%
same,%Inh,[8],25%
same,%Inh,[9],0%
same,%Inh,[10],0%
same,%Inh,[11],2%
same,%Inh,[12],0%
same,%Inh,[13],0%
same,%Inh,[14],32%
same,%Inh,[15],0%
same,%Inh,[16],0%
same,%Inh,[17],0%
same,%Inh,[18],7%
same,%Inh,[19],0%
same,%Inh,[20],0%
CC(C)(CN)c1nc(-c2ccc(Cl)c(O)c2)c(-c2ccncc2)[nH]1.O=C(O)C(F)(F)F [SB-477794],%Inh,[1]; 1 µM,0% and 47%
same,%Inh,[2]; 1 µM,40% and 49%
same,%Inh,[3]; 1 µM,63% and 52%
same,%Inh,[4]; 1 µM,19% and 24%
same,%Inh,[5],0%
same,%Inh,[6]; 1 µM,0% and 100%
same,%Inh,[7]; 1 µM,12% and 0%
same,%Inh,[8]; 1 µM,26% and 0%
same,%Inh,[9]; 1 µM,21% and 10%
same,%Inh,[10]; 1 µM,13% and 3%
same,%Inh,[11]; 1 µM,0% and 2%
same,%Inh,[12],0%
same,%Inh,[13]; 1 µM,0% and 11%
same,%Inh,[14]; 1 µM,0% and 3%
same,%Inh,[15]; 1 µM,4% and 0%
same,%Inh,[16]; 1 µM,98.1% and 98.4%
same,%Inh,[17]; 1 µM,4% and 0%
same,%Inh,[18]; 1 µM,23% and 11%
same,%Inh,[19]; 1 µM,1% and 0%
same,%Inh,[20]; 1 µM,35% and 39%
Cc1ccc(C(=O)NCC(N)=O)cc1-n1c(C)cc(OCc2ccc(F)cc2F)c(Br)c1=O,%Inh,[1],15%
same,%Inh,[2],24%
same,%Inh,[3],13%
same,%Inh,[4],0%
same,%Inh,[5],0%
same,%Inh,[6],0%
same,%Inh,[7],10%
same,%Inh,[8],29%
same,%Inh,[9],0%
same,%Inh,[10],0%
same,%Inh,[11],4%
same,%Inh,[12],12%
same,%Inh,[13],4%
same,%Inh,[14],0%
same,%Inh,[15],0%
same,%Inh,[16],14%
same,%Inh,[17],0%
same,%Inh,[18],16%
same,%Inh,[19],14%
same,%Inh,[20],37%
Cc1c2ccc(N(C)c3ccnc(Nc4cccc(S(N)(=O)=O)c4)n3)cc2nn1Cc1ccccc1.Cl.Cl [GW787226],%Inh,[1],41%
same,%Inh,[2],51%
same,%Inh,[3],1%
same,%Inh,[4],0%
same,%Inh,[5],0%
same,%Inh,[6],32%
same,%Inh,[7],0%
same,%Inh,[8],22%
same,%Inh,[9],6%
same,%Inh,[10],0%
same,%Inh,[11],0%
same,%Inh,[12],0%
same,%Inh,[13],0%
same,%Inh,[14],0%
same,%Inh,[15],0%
same,%Inh,[16],5%
same,%Inh,[17],0%
same,%Inh,[18],32%
same,%Inh,[19],49%
same,%Inh,[20],28%
